Here are results for 5 compounds from PubChem BioAssay.

The test system of experiment [1] is PRMT1 (protein arginine N-methyltransferase 1). The experiment in a line: small molecules binding arginine methyltransferase PRMT1 – biochemical, small-molecule microarray, 635 nm fluorescence, primary screen (AID 1088).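 Further: binding of Prmt1 protein to compounds spotted on small-molecule microarray slides.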 The following applies: higher = more signal.
A short description of experiment [2]: growth effects on S. cerevisiae YJM789 – YJM789 clinical isolate, OD600, 24 h, basal, primary screen (AID 1089).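 Further: growth of clinical yeast isolate S. cerevisiae YJM 789 seeded 1000 cells per well; test concentration not given here.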 The following applies: higher = more signal, called active from +8 up or from −8 down.
Experiment [3] in a line: S. pombe growth modifiers, basal conditions – strain 972, OD600, 24 h, no modulator, primary screen (AID 1090).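 Further: basal condition with compound alone and no growth modifier present; test concentration not given here.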 The following applies: S. pombe 972 growth, higher = more signal, called active from +8 up or from −8 down.
Experiment [4] in a line: budding yeast growth modifiers under rapamycin – strain BY4716, OD600, 96 h, primary screen (AID 1091). Further: test concentration not given here. The following applies: S. cerevisiae BY4716 + rapamycin, higher = more signal, called active from +8 up or from −8 down.
Experiment [5] concerns the target Torsin-1A-interacting protein 2 (Homo sapiens) (UniProt Q8NFQ8). The experiment in a line: small molecules binding lysate-expressed LULL1 – cell lysate, human LULL1 lysate, 635/667 nm fluorescence, primary screen (AID 1092).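 Further: probe is lysate of COS7 cells overexpressing human LULL1; score merges per-feature 667 nm fluorescence with signal-to-noise.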 The following applies: small-molecule microarray, hLULL1 lysate binding, 635 nm fluorescence; higher = more signal.
Experiment [6] is described as follows: optical density change of DRC41 E. coli – strain DRC41, OD650, 24 h, E. coli filamentation project, primary screen (AID 1093).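 Further: MC1000 strain lacking acrAB efflux and sulA so SOS filamentation is blocked; test concentration not given here.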 The following applies: E. coli DRC41 growth, higher = more signal, called active from +8 up or from −8 down.
A short description of experiment [7]: probe aLefty2 binding to arrayed compounds – biochemical, biotinylated probe, 635/667 nm fluorescence, primary screen (AID 1094).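 Further: score merges spot fluorescence near 667 nm with spot signal-to-noise ratio.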 The following applies: small-molecule microarray, higher = more signal.
Experiment [8] deals with Noggin (protein binding on small-molecule microarray). The experiment in a line: small molecules binding Noggin protein – biochemical, 635/667 nm fluorescence, primary screen (AID 1095).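 Further: score merges 667 nm feature fluorescence with signal to noise over triplicate slides.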 The following applies: 635 nm fluorescence, higher = more signal.
The target of experiment [9] is Neurogenic locus notch homolog protein 3 (Homo sapiens) (UniProt Q9UM47). Description: small molecules binding NOTCH3 protein – biochemical, 635/667 nm fluorescence, primary screen (AID 1096). The following applies: small-molecule microarray, 635 nm fluorescence, higher = more signal.
Chain of Neurogenic locus notch homolog protein 3 (Homo sapiens) (Q9UM47 whole entry, looked up): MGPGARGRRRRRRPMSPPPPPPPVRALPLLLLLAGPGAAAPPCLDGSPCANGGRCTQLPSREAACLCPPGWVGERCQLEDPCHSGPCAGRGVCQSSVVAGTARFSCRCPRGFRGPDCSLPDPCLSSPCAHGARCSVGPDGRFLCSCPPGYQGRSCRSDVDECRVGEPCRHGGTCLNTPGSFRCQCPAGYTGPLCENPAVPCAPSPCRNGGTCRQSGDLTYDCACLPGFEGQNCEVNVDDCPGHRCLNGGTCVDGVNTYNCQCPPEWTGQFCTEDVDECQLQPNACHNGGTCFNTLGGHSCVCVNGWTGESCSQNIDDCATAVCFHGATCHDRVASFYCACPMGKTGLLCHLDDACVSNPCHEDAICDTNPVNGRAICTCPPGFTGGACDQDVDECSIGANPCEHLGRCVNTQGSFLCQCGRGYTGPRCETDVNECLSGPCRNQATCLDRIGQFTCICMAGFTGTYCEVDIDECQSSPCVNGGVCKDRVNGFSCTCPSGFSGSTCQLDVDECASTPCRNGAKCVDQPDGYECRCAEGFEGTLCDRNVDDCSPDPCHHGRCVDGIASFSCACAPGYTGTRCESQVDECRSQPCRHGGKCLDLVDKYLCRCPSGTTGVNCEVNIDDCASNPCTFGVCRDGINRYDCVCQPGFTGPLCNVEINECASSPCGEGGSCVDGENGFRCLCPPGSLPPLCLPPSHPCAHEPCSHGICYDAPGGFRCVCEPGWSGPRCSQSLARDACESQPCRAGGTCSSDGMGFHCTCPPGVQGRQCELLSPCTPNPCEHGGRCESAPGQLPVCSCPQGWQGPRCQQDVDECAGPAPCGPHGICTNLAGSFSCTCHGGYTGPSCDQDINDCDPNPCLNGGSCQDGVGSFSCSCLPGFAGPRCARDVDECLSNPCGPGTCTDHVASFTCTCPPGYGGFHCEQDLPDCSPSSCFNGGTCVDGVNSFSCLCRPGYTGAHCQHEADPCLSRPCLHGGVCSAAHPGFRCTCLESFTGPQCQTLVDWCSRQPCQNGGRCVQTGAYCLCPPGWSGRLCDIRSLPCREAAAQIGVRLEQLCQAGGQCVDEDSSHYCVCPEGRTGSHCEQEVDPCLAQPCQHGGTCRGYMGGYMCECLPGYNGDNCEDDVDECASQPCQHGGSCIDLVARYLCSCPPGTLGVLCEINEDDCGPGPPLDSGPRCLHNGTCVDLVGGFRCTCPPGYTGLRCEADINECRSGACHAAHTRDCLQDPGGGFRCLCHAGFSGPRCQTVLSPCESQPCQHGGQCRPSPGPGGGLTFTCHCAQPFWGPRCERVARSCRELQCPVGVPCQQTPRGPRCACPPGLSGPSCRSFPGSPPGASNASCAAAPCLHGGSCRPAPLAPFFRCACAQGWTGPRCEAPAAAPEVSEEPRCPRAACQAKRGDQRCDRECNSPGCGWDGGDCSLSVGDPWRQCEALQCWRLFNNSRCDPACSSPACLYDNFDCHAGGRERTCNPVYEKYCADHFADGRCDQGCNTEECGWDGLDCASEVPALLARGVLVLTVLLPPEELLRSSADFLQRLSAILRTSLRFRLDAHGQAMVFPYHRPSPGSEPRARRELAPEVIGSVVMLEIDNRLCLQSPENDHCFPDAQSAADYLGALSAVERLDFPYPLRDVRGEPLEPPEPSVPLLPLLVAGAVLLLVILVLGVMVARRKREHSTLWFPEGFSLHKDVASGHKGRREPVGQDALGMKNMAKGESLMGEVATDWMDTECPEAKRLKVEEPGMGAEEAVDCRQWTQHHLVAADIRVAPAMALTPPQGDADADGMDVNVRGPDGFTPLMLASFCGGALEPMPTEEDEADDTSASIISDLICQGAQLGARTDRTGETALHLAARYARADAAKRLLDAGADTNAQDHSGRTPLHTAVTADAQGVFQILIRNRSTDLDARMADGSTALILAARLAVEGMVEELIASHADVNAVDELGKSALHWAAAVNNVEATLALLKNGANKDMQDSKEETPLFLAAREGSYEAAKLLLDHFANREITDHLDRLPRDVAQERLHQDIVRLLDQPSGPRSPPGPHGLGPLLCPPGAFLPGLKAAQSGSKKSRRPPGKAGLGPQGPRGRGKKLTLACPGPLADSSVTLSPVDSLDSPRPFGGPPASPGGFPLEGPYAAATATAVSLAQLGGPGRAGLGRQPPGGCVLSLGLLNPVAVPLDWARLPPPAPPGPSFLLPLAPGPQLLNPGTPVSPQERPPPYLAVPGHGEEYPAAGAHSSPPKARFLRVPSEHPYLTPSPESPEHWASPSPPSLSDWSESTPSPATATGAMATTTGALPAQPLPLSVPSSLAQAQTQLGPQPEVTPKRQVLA
Experiment [10] is described as follows: probe aEGFR binding to arrayed compounds – biochemical, biotinylated probe, 635/667 nm fluorescence, primary screen (AID 1097).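 Further: probe is a biotinylated anti-EGFR antibody binding compounds printed on slides; score combines fluorescence near 667 nm and signal to noise of each spot.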 The following applies: small-molecule microarray, higher = more signal.
For experiment [11], the system named is Plasmodium falciparum Sir2 (PF13_0152, Sir2A). Description: Plasmodium falciparum Sir2A binding compounds – biochemical, small-molecule microarray, 635 nm fluorescence, primary screen (AID 1098).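 Further: score merges spot fluorescence intensity with its signal-to-noise ratio.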 The following applies: fluorescence 635 nm, higher = more signal.
Experiment [12] in a line: probe aDKK1 binding to arrayed compounds – biochemical, biotinylated probe, 635/667 nm fluorescence, primary screen (AID 1099).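 Further: score merges 667nm spot fluorescence with signal to noise across triplicate slides; reference of the scale not given here.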 The following applies: small-molecule microarray, higher = more signal.
Experiment [13] is described as follows: probe aCHRDL2 binding to arrayed compounds – biochemical, biotinylated probe, 635/667 nm fluorescence, primary screen (AID 1100). The following applies: small-molecule microarray, higher = more signal.
Experiment [14] can be described thus: change in splice reporter luminescence, either direction, cell-based, HEK293, spliceosome inhibition project, primary screen (AID 1101).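 Further: HEK293 cells carrying a splicing-competent luciferase reporter gene; test concentration not given here.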 The following applies: HEK293 splicing luciferase reporter, 24 h, higher = more signal, called active from +8 up or from −8 down. A general note: Reporter assays use an easily measured gene product as a stand-in for the process of interest.

For experiment [15], the target named is Fibroblast growth factor 10 (Homo sapiens) (UniProt O15520). The experiment in a line: compounds binding fibroblast growth factor 10 – biochemical, small-molecule microarray, 635 nm fluorescence, primary screen (AID 1102). The following applies: FGF10 binding, fluorescence 635 nm, higher = more signal.
Chain of Fibroblast growth factor 10 (Homo sapiens) (O15520 whole entry, looked up): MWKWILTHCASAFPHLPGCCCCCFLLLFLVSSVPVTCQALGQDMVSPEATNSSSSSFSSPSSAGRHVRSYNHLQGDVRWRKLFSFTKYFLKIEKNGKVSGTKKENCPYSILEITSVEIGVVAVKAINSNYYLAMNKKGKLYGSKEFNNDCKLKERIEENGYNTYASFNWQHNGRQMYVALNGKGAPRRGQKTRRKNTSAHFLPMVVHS
Experiment [16] has as its system glycogen synthase kinase-3 (GSK3A per assay name; protocol says GSK3B). Description: compounds binding glycogen synthase kinase-3 – biochemical, small-molecule microarray, 635 nm fluorescence, GSK3A, primary screen (AID 1103). Further: the record names both GSK3A and GSK3B. The following applies: fluorescence 635 nm, higher = more signal.
Experiment [17] has as its target Epidermal growth factor receptor (Homo sapiens) (UniProt P00533). Description: compounds binding epidermal growth factor receptor – biochemical, small-molecule microarray, 635 nm fluorescence, primary screen (AID 1104).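 Further: score merges 667 nm emission intensity with spot signal to noise over triplicate slides.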 The following applies: EGFR binding, higher = more signal.
For experiment [18], the target named is Follistatin-related protein 3 (Homo sapiens) (UniProt O95633). Description: compounds binding follistatin-related protein 3 – biochemical, small-molecule microarray, 635 nm fluorescence, primary screen (AID 1105).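 Further: score merges emission near 667 nm and signal to noise per printed spot across three slides.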 The following applies: FSTL3 binding, higher = more signal.
Chain of Follistatin-related protein 3 (Homo sapiens) (O95633 whole entry, looked up): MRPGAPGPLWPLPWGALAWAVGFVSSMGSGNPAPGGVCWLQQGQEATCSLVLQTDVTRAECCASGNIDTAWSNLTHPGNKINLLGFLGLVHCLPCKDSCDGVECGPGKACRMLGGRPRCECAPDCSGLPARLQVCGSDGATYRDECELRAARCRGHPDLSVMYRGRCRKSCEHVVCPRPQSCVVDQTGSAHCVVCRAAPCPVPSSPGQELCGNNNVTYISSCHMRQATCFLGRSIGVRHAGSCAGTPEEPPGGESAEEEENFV
In experiment [19] the target is Dickkopf-related protein 1 (Homo sapiens) (UniProt O94907). The experiment in a line: small molecules binding DKK1 protein – biochemical, small-molecule microarray, 635 nm fluorescence scan, primary screen (AID 1106).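 Further: score merges emission near 667 nm with signal to noise over three replicate slides.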 The following applies: higher = more signal.
Chain of Dickkopf-related protein 1 (Homo sapiens) (O94907 whole entry, looked up): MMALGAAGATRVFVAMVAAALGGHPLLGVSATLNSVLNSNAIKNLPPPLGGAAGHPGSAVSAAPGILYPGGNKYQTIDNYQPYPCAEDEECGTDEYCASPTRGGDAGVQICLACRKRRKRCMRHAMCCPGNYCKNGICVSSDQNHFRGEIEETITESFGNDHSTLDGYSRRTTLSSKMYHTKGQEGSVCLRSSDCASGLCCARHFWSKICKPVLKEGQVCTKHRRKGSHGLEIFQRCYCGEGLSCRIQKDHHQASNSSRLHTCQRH
The subject of experiment [20] is Inhibin beta A chain (activin A). Description: small molecules binding activin A – biochemical, small-molecule microarray, 635 nm fluorescence scan, primary screen (AID 1107).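 Further: mouse activin A protein probed at 4.33 µg/mL on printed slides; score merges bound-protein fluorescence near 667 nm with spot signal-to-noise.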 The following applies: INHBA, higher = more signal.

Activity calls are given as the source filed them.

Chain of Epidermal growth factor receptor (Homo sapiens) (P00533 whole entry, looked up): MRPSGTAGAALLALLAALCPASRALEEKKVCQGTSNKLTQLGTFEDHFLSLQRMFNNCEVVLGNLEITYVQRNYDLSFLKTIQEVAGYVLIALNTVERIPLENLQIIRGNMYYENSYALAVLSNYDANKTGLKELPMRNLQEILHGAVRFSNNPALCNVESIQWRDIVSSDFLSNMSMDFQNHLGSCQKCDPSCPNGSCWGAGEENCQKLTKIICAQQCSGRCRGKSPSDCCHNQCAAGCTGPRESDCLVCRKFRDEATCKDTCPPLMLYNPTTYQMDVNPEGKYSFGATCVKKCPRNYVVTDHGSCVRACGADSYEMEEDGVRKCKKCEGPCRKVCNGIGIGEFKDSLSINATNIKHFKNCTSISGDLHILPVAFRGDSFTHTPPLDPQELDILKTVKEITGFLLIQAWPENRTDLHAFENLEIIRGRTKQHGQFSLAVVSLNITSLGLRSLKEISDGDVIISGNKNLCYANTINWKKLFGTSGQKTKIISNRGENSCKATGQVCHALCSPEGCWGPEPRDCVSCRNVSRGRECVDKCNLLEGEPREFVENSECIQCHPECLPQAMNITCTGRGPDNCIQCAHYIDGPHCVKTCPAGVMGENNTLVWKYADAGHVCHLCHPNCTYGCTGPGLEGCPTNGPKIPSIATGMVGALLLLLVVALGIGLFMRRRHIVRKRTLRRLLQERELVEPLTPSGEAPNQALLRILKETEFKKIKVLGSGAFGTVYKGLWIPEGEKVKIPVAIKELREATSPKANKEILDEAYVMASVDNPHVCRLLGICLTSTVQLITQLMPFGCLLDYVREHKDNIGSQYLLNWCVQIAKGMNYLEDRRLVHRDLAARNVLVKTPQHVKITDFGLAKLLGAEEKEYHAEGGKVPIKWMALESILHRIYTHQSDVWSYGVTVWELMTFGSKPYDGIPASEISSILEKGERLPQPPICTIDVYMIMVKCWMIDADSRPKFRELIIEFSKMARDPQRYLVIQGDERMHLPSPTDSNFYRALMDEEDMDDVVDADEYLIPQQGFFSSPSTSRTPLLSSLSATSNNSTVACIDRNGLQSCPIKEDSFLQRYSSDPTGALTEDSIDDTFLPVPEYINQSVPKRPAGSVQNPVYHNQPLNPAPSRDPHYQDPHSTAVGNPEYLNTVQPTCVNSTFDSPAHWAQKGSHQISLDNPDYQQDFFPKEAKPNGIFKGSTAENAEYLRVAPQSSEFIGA
Chain of Torsin-1A-interacting protein 2 (Homo sapiens) (Q8NFQ8 whole entry, looked up): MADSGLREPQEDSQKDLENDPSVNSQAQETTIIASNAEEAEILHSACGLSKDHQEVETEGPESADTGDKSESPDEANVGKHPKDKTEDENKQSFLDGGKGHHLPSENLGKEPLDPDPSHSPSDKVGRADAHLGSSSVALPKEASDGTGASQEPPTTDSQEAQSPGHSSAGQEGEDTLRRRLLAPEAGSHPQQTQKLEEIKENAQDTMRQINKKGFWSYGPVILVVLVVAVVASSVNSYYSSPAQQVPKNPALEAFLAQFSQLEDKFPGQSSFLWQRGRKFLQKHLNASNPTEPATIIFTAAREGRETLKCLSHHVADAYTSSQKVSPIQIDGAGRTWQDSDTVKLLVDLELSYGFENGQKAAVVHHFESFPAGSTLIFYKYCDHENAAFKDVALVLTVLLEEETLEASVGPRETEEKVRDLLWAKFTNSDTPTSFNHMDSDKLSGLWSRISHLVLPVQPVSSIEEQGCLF

Turning to `COC(=O)[C@H](C)NC(=O)CCC1CC(OC(=O)NCc2cccc3ccccc23)CC2(CCCC(COC(=O)NCc3cccc(C(F)(F)F)c3)O2)O1` (stereo not given in full), the composite z-score in [1] was 1.41; in [5], 1.78; in [7], -0.139; in experiment [8], 0.6; in experiment [9], 1.09; in experiment [10], 0.151. The composite z-score in experiment [11] was 0.988; in experiment [12], -0.0508; in experiment [13], -0.134; in experiment [15], 0.908; in experiment [16] it was 0.611; in experiment [17] it was 0.473. Also, the figures for the composite z-score in experiment [18], in experiment [19] and in experiment [20] were 0.677, 0.303 and -0.108, respectively. The z-score in [2] was -2.05 (inactive); in [3], -0.645 (inactive); in experiment [4], 0.523 (inactive); in [6], -1.21 (inactive); in experiment [14], -1.39 (inactive).
`CCOC(=O)[C@H](CC(C)C)NC(=O)CCC1CC(OC(=O)NCc2ccc3c(c2)OCO3)CC2(CCCC(COC(=O)NCCc3ccccc3OC)O2)O1` (stereo not given in full): the composite z-score in experiment [1] is 1.34; in [5], 1.99; in experiment [7] it was -0.136; in experiment [8], 0.474; in [9] it was 1.11; in experiment [10], -0.0177. Further, the composite z-score in [11] was 0.608; in experiment [12] it was -0.0877; in experiment [13], -0.497; in experiment [15], 0.533; in experiment [16], 1.27; in experiment [17], 0.461. In addition, the figures for the composite z-score in experiment [18], in experiment [19] and in experiment [20] were 1.01, 0.434 and -0.344, respectively. The z-score in [2] was -0.156 (inactive); in experiment [3], 0.249 (inactive); in [4] it was 0.947 (inactive); in [6], -0.133 (inactive); in [14], 0.0955 (inactive).
On to `COC(=O)[C@H](C)NC(=O)CCC1CC(OC(=O)NCc2ccc3c(c2)OCO3)CC2(CCCC(COC(=O)NCCC(C)C)O2)O1` (stereo not given in full), for which the composite z-score in experiment [1] is 1.55; in experiment [5], 2.28; in experiment [7], -0.166; in experiment [8], 0.501; in [9], 0.437; in experiment [10], -0.0858. Also, the composite z-score in experiment [11] is 0.624; in [12], -0.076; in [13], -0.434; in [15], 0.412; in experiment [16], 0.69; in experiment [17], 0.0295. In addition, the results for the composite z-score in [18], in experiment [19] and in experiment [20] were 0.505, 0.205 and -2.25, respectively. For the same compound, the z-score in experiment [2] was -0.916 (inactive); in [3], -0.031 (inactive); in [4] it was -1.24 (inactive); in experiment [6] it was 0.861 (inactive); in experiment [14], 0.0265 (inactive).
In the case of `COC(=O)CC=C[C@@H](C)[C@@H](C=NOC[C@@H](O)COCc1ccco1)OC`, the composite z-score in [1] was 0.302; in experiment [5], 0.378; in [7] it was -0.336; in experiment [8], 1.49; in experiment [9], -0.456; in [10], -0.132. The composite z-score in [11] is 1.05; in experiment [12], -0.589; in experiment [13], -1.34; in [15], -0.469; in experiment [16], 0.149; in experiment [17], -0.446. The composite z-score in experiment [18] is -0.0313; in [19], 1.15; in experiment [20], 0.533. The z-score is -0.0605 (inactive) in experiment [2]; -0.543 (inactive) in experiment [3]; 0.225 (inactive) in experiment [4]; -0.255 (inactive) in experiment [6]; -0.485 (inactive) in experiment [14].
With `C[C@@H]1C=CCC(=O)OC[C@H](C)C(=O)N[C@@H](Cc2ccccc2)C(=O)OC1`, the composite z-score is -0.431 in experiment [1]; 0.146 in experiment [5]; -0.192 in [7]; 0.79 in experiment [8]; -0.019 in experiment [9]; -0.0513 in experiment [10]. The composite z-score in experiment [11] is -0.0137; in [12] it was -0.526; in experiment [13] it was -0.683; in experiment [15], 0.3; in experiment [16], -0.0825; in experiment [17], 0.643. The composite z-score is 0.582 in [18], 0.909 in [19] and -0.289 in experiment [20]. Further, the z-score in experiment [2] was 0.214 (inactive); in experiment [3], -1.06 (inactive); in experiment [4] it was -0.0603 (inactive); in experiment [6], -0.234 (inactive); in experiment [14], -1.03 (inactive).
